Hits are enriched below; roughly 1.3% of the tested compounds scored in any of these assays.
NCOA1 inh: inhibitors of human steroid receptor coactivator 1 (SRC1). Q15788. HEK293 GAL4-SRC1 luciferase reporter, luminescence. inhibition, % at 3.6 µM. actives 0.12% (n = 360,000). AID 588354;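 active means inhibition above the campaign mean plus 3 SD, with each screening campaign given its own cutoff, cut at about 60% in these data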;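 further: 0% = DMSO treated cells and 100% = gossypol at 36 µM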
SRC3 inh: human NCOA3 inhibition. HEK293 GAL4-SRC3 luciferase reporter, luminescence. inhibition, % at 3.6 µM. actives 0.17% (n = 360,000);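 active means inhibition above a per-campaign cutoff, the mean of all compounds plus 3 SD, cut at about 60% in these data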;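 further: 0% = DMSO-treated cells and 100% = gossypol-treated cells at 36 µM; higher means less SRC3-driven luciferase light from the GAL4 reporter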
SRC2 inh: inhibits human steroid receptor coactivator 2; AID 651957; HEK293 GAL4-SRC2 luciferase reporter, luminescence; inhibition, % at 9 µM; Q15596; actives 0.17% (n = 370,000);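 active means inhibition above the mean inhibition of all tested compounds plus 3 SD, set per campaign, cut at about 52% in these data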;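 further: 0% = DMSO treated cells and 100% = cells given Gossypol at 36 µM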
Gli-Sufu antag: blocks Gli-Sufu signaling in a luciferase reporter. Sufu-KO-LIGHT fibroblasts, Gli luciferase reporter luminescence. AID 588413. actives 0.74% (n = 340,000). inhibition, % at 5 µM;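 active means inhibition above about 55%, limit read from the data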;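 further: 0% = DMSO-treated cells and 100% = wells with medium but no cells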
LRH-1 inv ag: inverse agonists of human LRH-1 (NR5A2); O00482; HEK293T StAR-luciferase reporter, LRH-1 transfected, 24 h; inhibition, % at 3.6 µM; actives 0.13% (n = 360,000);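 active means inhibition above the mean inhibition of all tested compounds plus 3 SD, cut at about 73% in these data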;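 further: 0% = DMSO wells and 100% = reporter-only cells lacking LRH-1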
Target sequence (O00482 whole entry, looked up): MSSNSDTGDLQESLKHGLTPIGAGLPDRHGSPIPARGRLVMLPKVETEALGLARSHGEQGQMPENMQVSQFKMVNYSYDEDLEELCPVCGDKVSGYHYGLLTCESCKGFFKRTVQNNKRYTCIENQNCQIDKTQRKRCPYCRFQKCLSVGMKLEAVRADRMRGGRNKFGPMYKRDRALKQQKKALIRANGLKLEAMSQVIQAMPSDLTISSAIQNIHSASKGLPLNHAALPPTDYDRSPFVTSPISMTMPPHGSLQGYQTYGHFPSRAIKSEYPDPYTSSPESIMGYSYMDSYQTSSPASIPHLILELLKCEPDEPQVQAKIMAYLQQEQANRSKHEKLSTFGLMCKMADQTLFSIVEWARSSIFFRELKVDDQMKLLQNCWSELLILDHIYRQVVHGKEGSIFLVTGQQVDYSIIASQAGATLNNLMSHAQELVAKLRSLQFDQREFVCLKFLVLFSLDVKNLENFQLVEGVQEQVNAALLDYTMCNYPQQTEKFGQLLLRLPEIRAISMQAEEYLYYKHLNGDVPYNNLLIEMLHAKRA
COUP-TFII inh: NR2F2 (human) inhibition, primary screen; actives 0.7% (n = 370,000); AID 686940; HEK293T NGFI-A luciferase reporter, luminescence; inhibition, % at 8.6 µM; P24468;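 active means inhibition above a per-plate cutoff, mean inhibition of test wells between control levels plus 3 SD, cut at about 38% in these data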;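 further: cells cotransfected with COUP-TFII expression vector driving the NGFI-A reporter; 0% = median of COUP-TF2 test wells and 100% = reporter-only cells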
Gli antag conf: confirmation of Gli-SUFU pathway antagonists; inhibition, % at 5 µM; AID 602428; shares compounds with Gli-Sufu antag; Sufu-KO-LIGHT cells, Gli luciferase reporter, luminescence; actives 40% (n = 2,500);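 active means mean inhibition at 5 µM reaching about 45%, limit read from the data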;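 further: plate controls were DMSO-treated cells for no effect and wells lacking cells for full effect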
SufuKO cytotox: cytotoxic in Gli-SUFU antagonist counter-screen; shares compounds with Gli-Sufu antag; Sufu-KO-LIGHT cells cytotoxicity, ATP luminescence; cytotoxicity, % at 5 µM; actives 32% (n = 2,500); AID 651994;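 active means mean cytotoxicity at 5 µM above about 25%, limit read from the data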;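 further: cells exposed to compound overnight for roughly 16 to 18 hours; plate controls were DMSO wells with cells for no effect and medium without cells for full effect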
Wnt3a counter: inhibits Wnt3a reporter, counter-screen for Gli-SUFU antagonists | shares compounds with Gli-Sufu antag | Wnt-LIGHT cells, Wnt3a-driven luciferase reporter, luminescence | inhibition, % at 6.25 µM | actives 20% (n = 2,500);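 active means mean inhibition above about 25%, limit read from the data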
Starred values were filed as active, the others as inactive; . = no result shown.

SMILES	NCOA1 inh	SRC3 inh	SRC2 inh	Gli-Sufu antag	LRH-1 inv ag	COUP-TFII inh	Gli antag conf	SufuKO cytotox	Wnt3a counter
COc1cc(CNc2ncnc3c2[nH]c2ccc(C)cc23)cc(OC)c1	14.8	15.6	5.5	31.1	11.4	33.2	.	.	.
CCN(CC)CCN1C(=O)c2oc3ccccc3c(=O)c2C1c1ccc(C)cc1 (centres undefined)	-9.8	-9.6	5.7	80.0*	3.6	-14.2	21.9	-6.0	-22.1
O=C(c1ccc(Br)cc1)c1cc([N+](=O)[O-])ccc1N1CCCCC1	1.8	11.5	24.6	54.8	26.8	-60.8	59.8*	60.2*	12.5
C=CCN(CC=C)S(=O)(=O)c1ccc(NC(=S)NC(=O)Cc2ccc(OC)cc2)cc1	4.1	-14.4	19.7	69.1*	10.7	11.4	15.6	17.1	24.2
CN(C)c1ccc(-c2n(C)c3ccccc3[n+]2C)cc1	21.4	6.4	-0.6	80.4*	35.5	37.2	82.2*	35.5*	27.4*
CC(=O)N1CCCc2cc(S(=O)(=O)N3CCCC(C(=O)N4CCN(c5cc(C)ccc5C)CC4)C3)ccc21 (centres undefined)	20.7	21.6	17.1	49.6	0.2	34.2	.	.	.
Cc1sc2c3ccsc3ccc2[n+]1C	-12.5	-4.2	-12.5	-2.4	3.4	8.8	.	.	.
CN[C@H]1C[C@H]2c3[nH]c4c(-c5cccc(C)c5)cccc4c3CCN2C(=O)[C@H]1[C@H](C)O	.	.	-18.5	.	.	-9.8	.	.	.
COC(=O)[C@]12C[C@H](CC(=O)N3CCCC3)C(=O)N(Cc3ccccc3)C1=C[C@H](C1CCCC1)O[C@@H]2C	.	.	-1.9	.	.	-15.0	.	.	.
Cc1ccc(NC(=O)C(=O)NCC2CCCO2)cc1C (centres undefined)	-93.3	-63.2	-24.2	-34.1	-85.3	-39.5	.	.	.
COCCn1c(=NC(=O)c2ccc(S(=O)(=O)N3CCOCC3)cc2)sc2cc(S(N)(=O)=O)ccc21	-4.8	12.8	14.5	20.8	-10.2	10.8	.	.	.
CCc1ccccc1NC(=O)CN(c1cccc(OC)c1)S(C)(=O)=O	16.1	1.6	-8.1	92.2*	5.0	6.3	12.9	5.8	-10.6
N=c1nc2n(cc1F)C1OC(CO)C(O)C1O2 (centres undefined)	13.1	16.7	-3.5	55.5*	13.2	-19.9	46.9*	26.4*	36.0*
NC(=O)c1ccc(N2CCN(c3ccccc3O)CC2)c([N+](=O)[O-])c1	6.7	7.5	24.0	25.8	6.5	16.0	.	.	.
CC(C(=O)NCCS(=O)(=O)c1ccc(Cl)cc1)S(=O)(=O)c1ccc(Cl)cc1 (centres undefined)	-3.7	8.0	0.0	71.8*	7.0	5.0	18.2	5.8	5.2
Cc1cc(Nc2cc(Cl)cc(Cl)c2)cc(=O)n1-c1cc(Cl)cc(Cl)c1	.	.	4.1	.	.	-7.8	.	.	.
CCOc1ccc(Oc2c(Cl)cnn(Cc3cccc4ccccc34)c2=O)cc1	.	.	6.0	.	.	27.9	.	.	.
CC1CCN(c2ccc(C(=O)O)cc2NS(=O)(=O)c2ccc(C(C)(C)C)cc2)CC1	.	.	12.9	.	.	-10.7	.	.	.
CC1(C)CC(=O)c2c(O)cc(OCc3ccc(Br)cc3)cc2O1	-94.6	-82.5	-66.9	95.8*	-119.9	-40.9	-40.5	21.8	-123.5
O=C(CCNC(=O)N1CC(=O)Nc2ccccc21)NCCc1cccc(F)c1	1.0	9.8	4.0	50.3	3.7	15.3	18.0	2.1	-6.0
COc1ccc2[nH]c3c(c2c1)CCN[C@]31C(=O)N(Cc2ccccc2)c2ccccc21	.	.	-11.9	.	.	8.1	.	.	.
COc1cc2nc(=S)n3[nH]c(COc4ccccc4C)nc3c2cc1OC	8.6	9.9	-9.9	6.6	17.4	6.6	.	.	.
COc1ccc(NC(=O)c2cccc(N3C(=O)C4C5C=CC(C6CC56)C4C3=O)c2)c(OC)c1 (centres undefined)	-1.1	-11.1	-16.2	55.5*	2.4	8.7	28.8	-3.4	8.9
CCc1nc2ccccc2c(NC(=O)CN2CCC(C)CC2)c1C	8.3	5.4	-21.1	50.5	3.9	2.4	18.3	8.3	-3.1
COC(=O)[C@H]1C[C@]2(C(C=C(C)C)S(=O)(=O)c3ccccc3)c3ccccc3N[C@H]2N1 (some centres undefined)	.	.	.	.	.	7.0	.	.	.
